Screening data from PubChem.
Cycloheximide cs – affects cycloheximide protein synthesis inhibition readout, counter-screen; cell reporter, cycloheximide protein synthesis inhibition counterscreen; max response, %; hit rate 12% among 300,000; AID 2314; in the data active = max response mostly above about 13%, no sharp cut-off; inactive = mostly below about 14%; also: read at 38.3 µM for the half of the compounds with a filed dose
NS1 inh – influenza NS1 inhibition | Potency, µM (series often up to 46.1 µM) | hit rate 0.4% among 270,000 | AID 2326; calls by dose curve; also: actives are rising curves; nearly all actives have a fitted effect of over 50% in size
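OD600 was taken as the measure of yeast growth restored by compound in an NS1-expressing S. cerevisiae strain. Cells had been washed out of glucose medium and diluted 1:100 into galactose -URA medium, pH 6.0.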
FBPA Giardia inh – blocks Giardia fructose-bisphosphate aldolase activity; purified Giardia FBPA; Potency, µM (doses to about 59.6 µM), actives largely listed as inhibitors; hit rate 0.71% among 290,000; AID 2451; also: nearly all actives have a fitted effect of over 55% in size
Target sequence (A8B2U2 whole entry, looked up): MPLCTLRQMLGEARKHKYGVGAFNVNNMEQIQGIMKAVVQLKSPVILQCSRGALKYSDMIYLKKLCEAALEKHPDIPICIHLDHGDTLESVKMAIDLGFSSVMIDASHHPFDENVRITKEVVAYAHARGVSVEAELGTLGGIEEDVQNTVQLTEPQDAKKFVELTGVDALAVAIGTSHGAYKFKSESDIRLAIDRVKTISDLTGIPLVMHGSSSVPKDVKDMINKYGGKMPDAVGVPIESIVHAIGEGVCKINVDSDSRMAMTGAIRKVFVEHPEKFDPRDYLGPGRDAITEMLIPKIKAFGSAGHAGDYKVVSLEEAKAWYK
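Giardia FBPA (40 nM reagent) was preincubated 10 min at RT with compound (up to 57.5 uM final), then substrate plus GAPDH/TPI/NAD/arsenate coupling system with diaphorase/resazurin was added; resorufin fluorescence (525/598 nm) was read after 20 min.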
Pf growth 96h – P. falciparum growth inhibition at 96 hour, primary screen for plastid delayed-death inhibitors | hit rate 6.9% among 320,000 | P. falciparum luciferase reporter growth, 96 h | Potency, µM (top dose mostly 28.7 µM), hits mostly inhibitors
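Readout is luminescence from an integrated firefly luciferase in P. falciparum. Red cells, 2% hematocrit and 0.05% parasitemia final, were cultured with compound through two parasite generations (96 hours) at 37 C, 5% CO2.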
Shiga inhibitor – Shiga toxin inhibition | Vero cells, Shiga toxin protein synthesis inhibition reporter | inhibition, % at 38.7 µM | hit rate 9.2% among 290,000 | AID 2315; in the data active = inhibition mostly above about 28%, no sharp cut-off; inactive = mostly below about 43%
Pf growth 48h – P. falciparum growth inhibition at 48 hours (one generation). Potency, µM (top dose mostly 28.7 µM), usual class: inhibitors. hit rate 5.9% among 310,000. AID 504832. P. falciparum luciferase growth in erythrocytes, 48 h
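Luciferase-expressing parasites in RBCs, 2% Hct / 0.1% parasitemia final; RPMI 1640 + 0.5% Albumax; 37 C, 5% CO2, one generation; luminescence read-out, lower signal = inhibition.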
Each line names hits and unclear results; the compound was inactive in the other large screens. This is a sample that favours compounds with a hit; in the whole collection about 21% have one here. Unless noted, calls follow the shape of the dose curve; as a rule, active = well fitted curve in the direction sought with a large enough effect; inconclusive = small, poorly fitted or top-dose-only effect, or another doubt; inactive = no such curve, though single readings can be large; an effect the other way counts as inactive or inconclusive.

Cc1oc(C(=O)O)cc1COc1ccc2c(C)cc(=O)oc2c1	Pf growth 96h 2.08µM
CCc1ccc(NC(=O)C(C)OC(=O)CCC(=O)c2cccs2)cc1 (centres undefined)	none
CCN(CC)CCN(Cc1cc2cc3c(cc2[nH]c1=O)OCO3)C(=S)NCc1ccco1	Pf growth 96h 6.6µM
Cc1ccc(-n2nnnc2C(Cl)c2nnnn2-c2ccc(C)cc2)cc1	Pf growth 96h inconclusive
Cn1cnnc1SCc1nc(N)nc(Nc2ccccc2)n1	none
O=Cc1ccccc1-c1cn(CN2C(=O)c3ccccc3C2=O)nn1	none
O=C(N/N=C/c1cccc2ccccc12)C(=O)N1CCCC1	none
CCOC(=O)N1CCC(N2CCN(S(=O)(=O)c3ccc([N+](=O)[O-])cc3)CC2)CC1	FBPA Giardia inh inconclusive, Pf growth 96h inconclusive, Pf growth 48h 2.1µM
Cc1ccc(CN=C(Nc2ccccc2)NC2CCCCC2)cc1	Pf growth 96h inconclusive, Pf growth 48h 10µM
CCc1cccc(NC(=S)Nc2cccc3ccccc23)c1	Cycloheximide cs 46.5, Pf growth 48h inconclusive
CCOC(=O)C1(Cc2ccccc2C)CCCN(C(=O)CCc2cccnc2)C1 (centres undefined)	Cycloheximide cs 32, Shiga inhibitor 33, Pf growth 48h inconclusive
O=C(CSc1nc2ccccc2s1)Nc1ncccn1	Cycloheximide cs 40
CCC(C)NC(=O)c1cn(CC)c2cc(N3CCN(C(=O)c4ccco4)CC3)c(F)cc2c1=O (centres undefined)	Pf growth 96h 4.1µM, Pf growth 48h 5.9µM (no result: FBPA Giardia inh)
CCOC(=O)c1sc(N(Cc2ccccc2)C(=O)CSc2nnc(C3CC3)n2N)nc1C	Cycloheximide cs 17, Shiga inhibitor 79
CC(C)C[C@@H](CC(=O)N[C@H](CC(=O)N[C@@H]1CCNC[C@H]1C(=O)N[C@H](CC(=O)N[C@@H](CCC(=O)O)CC(=O)O)CC(C)C)C(C)C)NC(=O)[C@@H]1CCCC[C@H]1N	none (no result: Cycloheximide cs, NS1 inh, Pf growth 96h, Shiga inhibitor, Pf growth 48h)
COc1ccc(CN(C)C(=O)C(Cc2ccccc2)NC(=O)c2ccccc2)c(OC)c1 (centres undefined)	Pf growth 96h inconclusive, Pf growth 48h 10µM (no result: Cycloheximide cs, NS1 inh, FBPA Giardia inh, Shiga inhibitor)
CCOC(=O)CSc1nc2sc3c(c2c(=O)n1-c1ccc(C)cc1)CCN(C)C3	Pf growth 96h 2.3µM, Pf growth 48h 4.7µM
Cc1ccc(CSc2nc3ncccc3[nH]2)cc1	Cycloheximide cs 20, Shiga inhibitor 64
Cc1c(CCOC(=O)c2cc([N+](=O)[O-])cc([N+](=O)[O-])c2)sc[n+]1CCCCS(=O)(=O)[O-]	none (no result: NS1 inh)
CC1NC(=O)C(N)CNC(=O)C(C2CCN=C(N)N2)NC(=O)/C(=C/NC(N)=O)NC(=O)C(CNC(=O)CC(N)CCCN)NC1=O (centres undefined)	none (no result: NS1 inh, Pf growth 96h, Pf growth 48h)
O=C(Nc1ccc(CN2CCCCC2)cc1)Nc1ccccc1Cl	Cycloheximide cs 32, Shiga inhibitor 53, Pf growth 48h inconclusive
CCN1CCc2c(sc(NC(=O)c3ccc(S(=O)(=O)N4CCCCCC4)cc3)c2C(=O)NC)C1	Pf growth 96h inconclusive, Pf growth 48h inconclusive (no result: FBPA Giardia inh)
COc1ccc(/C=N/NC(=O)c2ccc3c(c2)OCO3)c(C(=O)O)c1OC	Cycloheximide cs 11
CCN(CC)C(=O)c1ccc(/C=C/c2c[nH]c3ccccc23)[n+](C)c1	Pf growth 96h 0.37µM, Pf growth 48h 0.738µM
Clc1ccccc1-c1nc2ccccc2[nH]1	Cycloheximide cs 53, Shiga inhibitor 81
COc1ccc(NC(=O)COc2nsnc2N2CCCCC2)cc1	Pf growth 96h inconclusive
CC(C)CN1CC[C@@]2(CCCN(C(=O)c3cnccn3)C2)C1	none (no result: Cycloheximide cs, NS1 inh, Pf growth 96h, Shiga inhibitor, Pf growth 48h)
CC1CCc2nn(CC(=O)NC3CCCC(C)C3C)cc2C1 (centres undefined)	Pf growth 96h 0.37µM
CCN(C(=O)COC(=O)c1cccnc1Nc1cccc(C(F)(F)F)c1)C1CCS(=O)(=O)C1 (centres undefined)	Cycloheximide cs 41.9, Shiga inhibitor 50.8
Cc1cc(C)n2nc(C(=O)Nc3ccc4c(c3)OCCO4)nc2n1	none (no result: Cycloheximide cs, NS1 inh, FBPA Giardia inh, Shiga inhibitor)
CCOc1ccc(NC(=O)Nc2ccc(Cc3ccncc3)cc2)cc1	Pf growth 96h inconclusive, Pf growth 48h inconclusive
COc1ccc(-c2nc(CS(=O)CC(=O)N3CCN(C)CC3)c(C)o2)cc1 (centres undefined)	Pf growth 48h inconclusive
CC(C)CNCCc1ccccn1	none (no result: Cycloheximide cs, FBPA Giardia inh, Pf growth 96h, Shiga inhibitor, Pf growth 48h)
Cc1ccc2[nH]c(=O)c(COC(=O)C3CCCCC3)cc2c1	none
CC(OC(=O)CCOc1ccccc1)C(=O)Nc1ccc(Cl)cn1 (centres undefined)	none (no result: FBPA Giardia inh)
CCN(CCNC(=O)C1CCN(S(=O)(=O)c2cccc3cccnc23)CC1)c1ccccc1	NS1 inh inconclusive, Pf growth 48h 6.6µM
